Laboratory results taken from PubChem BioAssay (NCI).
About 83,000 compounds went through this panel and 20% of them were active in at least one assay; those are over-represented in the sample as a whole.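 Cells were grown in 96-well plates and exposed to the test compound at a single concentration for 48 hours; results are reported as percent growth, with values below 10 considered active.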 Values without a mark were called inactive. Active and inactive are the calls of the source.

What was measured:
Assay in all cases: NCI-60 one-dose screen, 48 h (100 = growth as untreated, 0 = no growth, -100 = all killed)
Settings in all cases: 10 µM unless noted
DU-145 prostate = system: DU-145 prostate
K-562 leukemia = system: K-562 leukemia
MALME-3M melanoma = system: MALME-3M melanoma
MDA-MB-231 breast = system: MDA-MB-231 breast
RXF 393 renal = system: RXF 393 renal
SF-268 CNS = system: SF-268 CNS
SF-295 CNS = system: SF-295 CNS
SF-539 CNS = system: SF-539 CNS
UACC-257 melanoma = system: UACC-257 melanoma
M14 melanoma = system: M14 melanoma
HCT-15 colon = system: HCT-15 colon
HT29 colon = system: HT29 colon
SNB-75 CNS = system: SNB-75 CNS
SNB-19 CNS = system: SNB-19 CNS
U251 CNS = system: U251 CNS
PC-3 prostate = system: PC-3 prostate
SK-MEL-5 melanoma = system: SK-MEL-5 melanoma
UACC-62 melanoma = system: UACC-62 melanoma
LOX IMVI melanoma = system: LOX IMVI melanoma
SK-MEL-28 melanoma = system: SK-MEL-28 melanoma

C(=C\c1n(Cc2ccc3ccccc3c2)c(-c2ccccc2)c(-c2ccccc2)[n+]1Cc1ccc2ccccc2c1)/c1ccccc1
growth (DU-145 prostate): -97% (active) | growth (K-562 leukemia): -22.3% (active) | growth (MALME-3M melanoma): -86.9% (active) | growth (MDA-MB-231 breast): -95% (active) | growth (RXF 393 renal): -93.5% (active) | growth (SF-268 CNS): -68.5% (active) | growth (SF-295 CNS): -95.9% (active) | growth (SF-539 CNS): -91.9% (active) | growth (UACC-257 melanoma): -69.2% (active) | growth (M14 melanoma): -72.2% (active) | growth (HCT-15 colon): -81.2% (active) | growth (HT29 colon): -63.5% (active) | growth (SNB-75 CNS): -99.9% (active) | growth (SNB-19 CNS): -93.7% (active) | growth (U251 CNS): -80.6% (active) | growth (PC-3 prostate): -81.2% (active) | growth (SK-MEL-5 melanoma): -99.1% (active) | growth (UACC-62 melanoma): -89.9% (active) | growth (LOX IMVI melanoma): -96% (active) | growth (SK-MEL-28 melanoma): -80.8% (active)

O=C(Nc1cccc(C2=NCCN2)c1)c1ccc(OCCCOc2ccc(C(=O)Nc3cccc(C4=NCCN4)c3)cc2)cc1
growth (DU-145 prostate): 9.35% (active) | growth (K-562 leukemia): 27.2% | growth (MALME-3M melanoma): -82% (active) | growth (MDA-MB-231 breast): -10.5% (active) | growth (RXF 393 renal): -19.9% (active) | growth (SF-268 CNS): 25.9% | growth (SF-295 CNS): 52.1% | growth (SF-539 CNS): -43.7% (active) | growth (UACC-257 melanoma): -11% (active) | growth (M14 melanoma): 30.4% | growth (HCT-15 colon): 90.7% | growth (HT29 colon): 12.9% | growth (SNB-75 CNS): -1.39% (active) | growth (SNB-19 CNS): 14.9% | growth (U251 CNS): 24.8% | growth (PC-3 prostate): 29.8% | growth (SK-MEL-5 melanoma): 2.98% (active) | growth (UACC-62 melanoma): -10.5% (active) | growth (LOX IMVI melanoma): -33.4% (active) | growth (SK-MEL-28 melanoma): -67.4% (active)

[O-][n+]1ccccc1CCN(O)CCc1cccc[n+]1[O-]
growth (DU-145 prostate): 111% | growth (K-562 leukemia): 106% | growth (MALME-3M melanoma): 99.5% | growth (MDA-MB-231 breast): 97.8% | growth (RXF 393 renal): 113% | growth (SF-268 CNS): 101% | growth (SF-295 CNS): 103% | growth (SF-539 CNS): 87% | growth (UACC-257 melanoma): 106% | growth (M14 melanoma): 94.5% | growth (HCT-15 colon): 99.3% | growth (HT29 colon): 98.5% | growth (SNB-75 CNS): 85.4% | growth (SNB-19 CNS): 102% | growth (U251 CNS): 105% | growth (PC-3 prostate): 91.8% | growth (SK-MEL-5 melanoma): 95.3% | growth (UACC-62 melanoma): 99% | growth (LOX IMVI melanoma): 97.9% | growth (SK-MEL-28 melanoma): 116%

CC(c1ccccc1)n1ccnc1CO (stereo not given)
growth (DU-145 prostate): 113% | growth (K-562 leukemia): 105% | growth (MALME-3M melanoma): 85.5% | growth (MDA-MB-231 breast): 104% | growth (RXF 393 renal): 101% | growth (SF-268 CNS): 107% | growth (SF-295 CNS): 96.1% | growth (SF-539 CNS): 106% | growth (UACC-257 melanoma): 106% | growth (M14 melanoma): 109% | growth (HCT-15 colon): 107% | growth (HT29 colon): 119% | growth (SNB-75 CNS): 92.4% | growth (SNB-19 CNS): 98.5% | growth (U251 CNS): 98.9% | growth (PC-3 prostate): 94.7% | growth (SK-MEL-5 melanoma): 93.4% | growth (UACC-62 melanoma): 104% | growth (LOX IMVI melanoma): 96.3% | growth (SK-MEL-28 melanoma): 94.5%

CCOC(=O)c1c(C)nc2c(c1N)C(=O)C(=O)N2Cc1ccc(C(F)(F)F)cc1
growth (DU-145 prostate): 84.5% | growth (K-562 leukemia): 36.2% | growth (MALME-3M melanoma): 59.3% | growth (MDA-MB-231 breast): 75.6% | growth (RXF 393 renal): 58.7% | growth (SF-268 CNS): 59.7% | growth (SF-295 CNS): 81% | growth (SF-539 CNS): 52.6% | growth (UACC-257 melanoma): 74.2% | growth (M14 melanoma): 53% | growth (HCT-15 colon): 24.1% | growth (HT29 colon): 65.1% | growth (SNB-75 CNS): 62.2% | growth (SNB-19 CNS): 59.3% | growth (U251 CNS): 41% | growth (PC-3 prostate): 43.7% | growth (SK-MEL-5 melanoma): 66.7% | growth (UACC-62 melanoma): 42.8% | growth (LOX IMVI melanoma): 54.1% | growth (SK-MEL-28 melanoma): 74.8%

CC(=O)c1cc2c(N)c(C(=O)Nc3cncc4ccccc34)sc2nc1C
growth (DU-145 prostate): 115% | growth (K-562 leukemia): 81.7% | growth (MALME-3M melanoma): 112% | growth (MDA-MB-231 breast): 86.2% | growth (RXF 393 renal): 100% | growth (SF-268 CNS): 105% | growth (SF-295 CNS): 97.2% | growth (SF-539 CNS): 98.3% | growth (UACC-257 melanoma): 104% | growth (M14 melanoma): 94% | growth (HCT-15 colon): 95.4% | growth (HT29 colon): 107% | growth (SNB-75 CNS): 91.5% | growth (SNB-19 CNS): 98.5% | growth (U251 CNS): 106% | growth (PC-3 prostate): 93.8% | growth (SK-MEL-5 melanoma): 98.5% | growth (UACC-62 melanoma): 76.1% | growth (LOX IMVI melanoma): 98.9% | growth (SK-MEL-28 melanoma): 102%

CCCCCCCCOc1ccc(/C=N/Nc2cc(C)nc3ccc(Cl)cc23)cc1
growth (DU-145 prostate): -87.3% (active) | growth (K-562 leukemia): -52.6% (active) | growth (MALME-3M melanoma): 91% | growth (MDA-MB-231 breast): -59.3% (active) | growth (RXF 393 renal): -68.9% (active) | growth (SF-268 CNS): 104% | growth (SF-295 CNS): -72.8% (active) | growth (SF-539 CNS): -81% (active) | growth (UACC-257 melanoma): 116% | growth (M14 melanoma): 87.7% | growth (HCT-15 colon): -82.3% (active) | growth (HT29 colon): -55.9% (active) | growth (SNB-75 CNS): 52.2% | growth (SNB-19 CNS): 9.5% (active) | growth (U251 CNS): -61% (active) | growth (PC-3 prostate): -62.9% (active) | growth (SK-MEL-5 melanoma): 96% | growth (UACC-62 melanoma): 91.2% | growth (LOX IMVI melanoma): -90.7% (active) | growth (SK-MEL-28 melanoma): 64.3%
